# Results taken from PubChem BioAssay (NCI).
# The panel holds about 83,000 compounds, 20% with a hit somewhere; the sample as a whole holds those more often.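 Values shown are percent growth following 48 h exposure of cells in 96-well plates to a single concentration of compound; below 10 was considered active.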 Unmarked numbers belong to inactive results. Activity calls are given as the source filed them.
# Assays:
# Test in all cases: NCI-60 one-dose screen, 48 h (100 = growth as untreated, 0 = no growth, -100 = all killed)
# Conditions in all cases: 10 µM unless noted
# [1] = test system: DU-145 prostate
# [2] = test system: K-562 leukemia
# [3] = test system: MALME-3M melanoma
# [4] = test system: MDA-MB-231 breast
# [5] = test system: RXF 393 renal
# [6] = test system: SF-268 CNS
# [7] = test system: SF-295 CNS
# [8] = test system: SF-539 CNS
# [9] = test system: UACC-257 melanoma
# [10] = test system: M14 melanoma
# [11] = test system: HCT-15 colon
# [12] = test system: HT29 colon
# [13] = test system: SNB-75 CNS
# [14] = test system: SNB-19 CNS
# [15] = test system: U251 CNS
# [16] = test system: PC-3 prostate
# [17] = test system: SK-MEL-5 melanoma
# [18] = test system: UACC-62 melanoma
# [19] = test system: LOX IMVI melanoma
# [20] = test system: SK-MEL-28 melanoma
SMILES,growth [1],growth [2],growth [3],growth [4],growth [5],growth [6] [%],growth [7],growth [8],growth [9],growth [10],growth [11],growth [12],growth [13],growth [14],growth [15],growth [16],growth [17],growth [18],growth [19],growth [20]
COc1ccc2c(c1)OC(N)=C(C#N)C2c1ccc(F)cc1 (stereo not given),36.8%,12%,61.6%,56.7%,16.1%,47.1,23.4%,19.2%,51.7%,14.1%,21.9%,5.87% (active),8.49% (active),30.1%,31.3%,27.9%,22.6%,29.7%,39.1%,65%
Cc1nssc1=S,113%,93.8%,102%,112%,113%,106,99.7%,101%,102%,88.2%,104%,102%,92.3%,96.5%,102%,88.2%,108%,104%,89.4%,101%
CC(C)(CCN=C(N)Nc1ccccn1)c1ccc(C(F)(F)F)cc1,52.7%,-31.2% (active),-49.4% (active),-14.4% (active),26.2%,51.2,6.92% (active),53.9%,-7.98% (active),-64.3% (active),9.42% (active),-14.8% (active),48.3%,37.2%,-17% (active),19.7%,-91.4% (active),-2.3% (active),5.15% (active),-30.9% (active)
CS(=O)(=O)Nc1cccc(-c2ccc3ncnc(Nc4ccc(F)c(Cl)c4)c3c2)c1,28.4%,11.2%,31%,-2.84% (active),23.7%,38.9,3.13% (active),25.9%,49.4%,10.5%,1% (active),1.71% (active),32.8%,47.4%,18.2%,12.3%,21.4%,28.2%,-35.4% (active),44.9%
Nc1nccc2c1ccn2-c1ccc(NC(=O)c2ccc(N3CCOCC3)c(C(F)(F)F)c2)cc1,48.3%,1.22% (active),-18.1% (active),-3.15% (active),-77.4% (active),18.2,-59.6% (active),7.48% (active),32.7%,-61.8% (active),14.1%,-39.7% (active),25.7%,0.546% (active),12%,10.4%,-89.6% (active),6.43% (active),-45.3% (active),48.9%
O=C(NCCNc1nccc(-c2c(-c3cccc(O)c3)nc3sccn23)n1)Nc1cccc(C(F)(F)F)c1,89%,70.6%,23.6%,37.7%,26.3%,26.2,75.5%,98.5%,25.3%,-21.7% (active),84.7%,38.9%,66.2%,89.5%,81.6%,26.7%,53.5%,29.4%,64.5%,48.8%
O=C(Nc1ccc(-n2cc(-c3ccncc3)c(-c3ccc(O)c(Cl)c3)n2)cc1)Nc1ccc(Cl)c(C(F)(F)F)c1,29.5%,17.1%,13.3%,-39.7% (active),-74.4% (active),18.4,-10.3% (active),13.7%,47.5%,7.1% (active),9.15% (active),47.9%,28%,27.7%,5.79% (active),1.79% (active),-73.6% (active),9.18% (active),16.6%,20.1%
C/C(=N/O)c1ccc(NC(=O)Cn2nc(-c3ccc(Cl)cc3)nc2N)cc1,104%,99.3%,102%,82.7%,100%,89.2,107%,97.3%,73%,107%,114%,86.8%,87.3%,89.1%,90.3%,71.8%,98.1%,91.8%,97%,114%
COc1ccc(/C=C/C(=O)c2ccc(Oc3ncnc4ccccc34)cc2)cc1OC,61.9%,9.19% (active),77.5%,81.6%,88.1%,74.8,85.7%,73.5%,93.8%,64.3%,24.3%,27.4%,74.8%,64.9%,50.9%,82.1%,72.5%,76.9%,13.8%,104%
CC(=O)c1ccc2c(c1)C1C=CCC1[C@H](c1cc3c(cc1Br)OCO3)N2 (stereo not given in full),-17% (active),4.19% (active),49.7%,16.9%,-12.4% (active),40.6,-36.7% (active),-12.1% (active),75%,-7.21% (active),18.4%,4.15% (active),30.6%,44.6%,14%,20.9%,9.13% (active),34.6%,-35.6% (active),72.7%
Cc1cc(Nc2ccc(Cl)c(Cl)c2)nc(N)n1,94.3%,87.4%,121%,101%,72.9%,95.2,96.8%,99.9%,77.1%,91.6%,97.3%,86.9%,72.3%,107%,95.3%,89.6%,83.9%,89.1%,100%,101%
O=C(O)c1ccc(-n2cc(/C=N/Nc3ccccc3F)c(-c3ccc(O)cc3)n2)cc1,97%,13%,92.7%,85.2%,92.6%,78.6,80.5%,85.9%,103%,73.5%,73.1%,101%,82.8%,95.2%,86.9%,74.8%,78%,46.5%,37%,97.1%
O=c1c2ccccc2sc2c(NCCCNCCO)nc3ccccc3c12,16.5%,-39.5% (active),-55.3% (active),-10.6% (active),14.2%,37.5,-3.85% (active),54.7%,64%,-61.8% (active),13.7%,-47.3% (active),35.3%,63.7%,21.3%,22.1%,-64.7% (active),-17.8% (active),-87.4% (active),-18.1% (active)
CC(C)NCC(O)COc1ccc(CC(N)=O)cc1 (stereo not given),109%,96.6%,98.4%,103%,111%,112,95.8%,109%,104%,98.3%,99.3%,103%,99%,106%,101%,92.5%,94.9%,107%,98.1%,103%
O=C(Nc1ccc(-n2cc(-c3ccncc3)c(-c3ccc(O)c(Cl)c3)n2)cc1)c1cc(C(F)(F)F)cc(C(F)(F)F)c1,65%,36.7%,77.7%,21.3%,-21.1% (active),56,31%,57.7%,77.1%,30.2%,34.6%,51.7%,63.9%,66.2%,43.8%,35.8%,60%,71.2%,42.4%,68.8%
